High-throughput results deposited in PubChem BioAssay by National Center for Advancing Translational Sciences (NCATS).
AmpC inh detg: blocks E. coli AmpC beta-lactamase in detergent assay; AmpC hydrolysis of nitrocefin, absorbance 480 nm, 0.01% Triton; Potency, µM (series often up to 114 µM), for inactives: top-dose activity change, negative = inhibition, most hits filed as inhibitors; hit rate 0.041% among 370,000; AID 485294;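 further: potency means the concentration at half of the fitted maximal effect; 0% = no-compound wells and -100% = no-enzyme wells; nearly all actives have a fitted effect of over 25% in size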
Target sequence (P00811 whole entry, looked up): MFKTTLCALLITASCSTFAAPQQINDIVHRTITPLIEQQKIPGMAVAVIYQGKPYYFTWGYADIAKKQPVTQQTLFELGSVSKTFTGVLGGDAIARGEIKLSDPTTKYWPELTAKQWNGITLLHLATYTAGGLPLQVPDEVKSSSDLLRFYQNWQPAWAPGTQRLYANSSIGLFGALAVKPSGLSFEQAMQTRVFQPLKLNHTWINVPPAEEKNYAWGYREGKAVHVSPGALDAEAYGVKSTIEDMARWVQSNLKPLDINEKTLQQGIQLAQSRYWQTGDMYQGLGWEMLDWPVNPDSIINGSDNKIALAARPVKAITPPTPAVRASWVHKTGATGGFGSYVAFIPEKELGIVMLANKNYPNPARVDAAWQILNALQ
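20 mM phosphate pH 7.0 + 0.01% (detergent screen) or 0.0001% Triton X-100; 5.3 nM AmpC reagent; cpd preinc 15 min RT; nitrocefin (800 uM stock) to start; A480 q20 s × 4 min; Activity was normalised to no-enzyme and no-compound control wells.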
Shiga toxin inh: inhibitors of Shiga toxin in Vero cells | Vero cells, Shiga toxin protein synthesis inhibition reporter | inhibition, % at 38.7 µM | hit rate 9.2% among 290,000 | AID 2315; in the data active means inhibition mostly above about 28%, no sharp cut-off; inactive means mostly below about 43%; further: 0% is about no effect
AmpC no deterg: inhibitors of E. coli AmpC beta-lactamase without detergent; P00811; AmpC nitrocefin hydrolysis, absorbance 480 nm, 0.0001% Triton; Potency, µM (titrated, usually from 57.1 µM), for the others: at the top dose activity change, negative = inhibition, most hits filed as inhibitors; hit rate 0.52% among 330,000; AID 485341;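 further: potency means the concentration at half of the fitted maximal effect; plate controls were no compound for no effect and no enzyme for full effect; nearly all actives have a fitted effect of over 20% in size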
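AmpC (5.3 nM in the dispensed reagent) in 20 mM phosphate pH 7.0 with 0.01% (detergent screen) or 0.0001% Triton X-100 was preincubated with compounds for 15 min at room temperature. Nitrocefin was then added from an 800 uM solution, and hydrolysis was followed at 480 nm.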
Cycloheximide cs: counter-screen for Shiga toxin inhibitors: cycloheximide protein synthesis inhibition; cell reporter, cycloheximide protein synthesis inhibition counterscreen; max response, %; hit rate 12% among 300,000; AID 2314; in the data active means max response mostly above about 13%, no sharp cut-off; inactive means mostly below about 14%; further: read at 38.3 µM for the half of the compounds with a filed dose; 0% is about no effect
NS1 function inh: blocks influenza NS1 protein function; Potency, µM (series often up to 46.1 µM), without a hit: at the highest dose activity, positive = more growth; hit rate 0.4% among 270,000; AID 2326; calls by dose curve; further: potency means the concentration at half of the fitted maximal effect; actives are rising curves; nearly all actives have a fitted effect of over 50% in size
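In this qHTS, NS1 from influenza A is expressed in budding yeast, where it slows growth. Cells are switched from glucose to 2% galactose medium (pH 6.0, -URA), treated with compound, and growth recovery is read at OD600.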
Starred values were filed as active, the others as inactive; [ ] = remark or other dose. This is one part of a sample in which hits are shown more often than they occur. Unless noted, the call rests on the fitted dose curve; in most records, active means well fitted curve in the direction sought with a large enough effect; inconclusive means small, poorly fitted or top-dose-only effect, or another doubt; inactive means no such curve, though single readings can be large; an effect the other way counts as inactive or inconclusive.

For CSCC[C@H](N)C(=O)N[C@@H](CO)C(=O)N[C@@H](CCCN=C(N)N)C(=O)N1CCC[C@H]1C(=O)N[C@@H](C)C(=O)N[C@@H](CS)C(=O)N1CCC[C@H]1C(=O)N[C@@H](CC(N)=O)C(=O)N[C@@H](CC(=O)O)C(=O)N[C@@H](CCCCN)C(=O)N[C@@H](Cc1ccc(O)cc1)C(=O)N[C@@H](CCC(=O)O)C(=O)O the results were Shiga toxin inh -6.2 and Cycloheximide cs -6.3.
For COc1ccc(CCNC(=O)Cc2c(C)c3cc4c(C)coc4cc3oc2=O)cc1OC the results were AmpC inh detg 26.3%.
For CN(C)/C=C1\N=C(c2ccccc2)OC1=O the results were AmpC inh detg -1.1%, Shiga toxin inh 19.1, AmpC no deterg -1.9% and Cycloheximide cs 15.4*.
Cc1ccccc1-c1nnc(CN2CCC(C)CC2)o1 was read as AmpC inh detg -12.8%, Shiga toxin inh 70.5*, AmpC no deterg 10.2%, Cycloheximide cs 27.2* and NS1 function inh 4.5%.
Screening COc1cc(/C=N/Nc2nc3ccccc3[nH]c2=O)ccc1O returned AmpC inh detg 0.0%, Shiga toxin inh 16.8*, AmpC no deterg -36.5% and Cycloheximide cs 19.5.
Screening Cc1ccc(Cn2c(=O)n(CC3CCC(C(=O)N4CCOCC4)CC3)c(=O)c3sccc32)cc1 (configuration not stated) returned AmpC inh detg -1.2%.
O=C(Nc1ccc2nc(-c3ccco3)[nH]c2c1)c1cccs1 was read as AmpC inh detg 3.0%, Shiga toxin inh 66.1*, AmpC no deterg -40.6%, Cycloheximide cs 45.6* and NS1 function inh -54.3%.
`CC(C)Oc1cccc(C(=O)NC2=NCCS2)c1` gave AmpC inh detg 0.7%, Shiga toxin inh 107.5*, AmpC no deterg -8.5% and Cycloheximide cs 55.3*.
`COc1ccc(C2=NN(C(=O)CSc3cn(C)c4ccccc34)C(c3ccc(OC)cc3)C2)cc1` (configuration not stated) gave AmpC inh detg inconclusive, Shiga toxin inh -0.8, AmpC no deterg 1.58µM*, Cycloheximide cs -2.2 and NS1 function inh 26.5%.
`COCCCNC(=O)c1ccc(-n2c(-c3ccccc3)cc3c2CCCC3)cc1` gave AmpC inh detg 19.3%.
For COC(=O)c1ccc(COc2ccccc2/C=N/Nc2cccc(C(=O)O)c2)cc1 the results were AmpC inh detg inconclusive, Shiga toxin inh 80.0*, AmpC no deterg -32.6%[11.4 µM] and Cycloheximide cs 55.3*.
COc1cc(C(=O)Nc2nc3c(s2)Cc2c(Br)ccc(OC)c2-3)cc(OC)c1OC was read as AmpC inh detg 17.7%.
`Cc1ccc2nc(SCC(=O)OCc3ccccc3)nc(=O)n2c1` gave AmpC inh detg -9.9% and AmpC no deterg -1.6%.
CCOc1ccc(NS(=O)(=O)c2cc(NC(=O)c3ccc(C)cc3)ccc2Cl)cc1 was read as AmpC inh detg inconclusive, Shiga toxin inh -14.2, AmpC no deterg -38.0%, Cycloheximide cs 17.0* and NS1 function inh -1.8%.
O=C(c1cc(-c2ccccc2O)on1)N1CCCCCC1 was read as AmpC inh detg -7.6%, Shiga toxin inh 104.0*, AmpC no deterg -25.6%, Cycloheximide cs 34.4* and NS1 function inh -1.8%.
Screening O=C(NC1CCCCCCC1)c1cnccn1 returned AmpC inh detg -12.5%, Shiga toxin inh 26.3, AmpC no deterg -5.5%, Cycloheximide cs 8.3 and NS1 function inh -0.4%.
For COc1ccc(CCC(=O)OCC(=O)Nc2c(C)n(C)n(-c3ccccc3)c2=O)cc1 the results were AmpC inh detg 1.7% and AmpC no deterg -1.9%.
CC1CCN(S(=O)(=O)c2ccc3c(c2)CCN3C(=O)Nc2ccc(Br)cc2F)CC1 was read as AmpC inh detg 21.7%.
Screening Cc1cccc(C(C)C)c1NC(=O)C1CCCN1S(=O)(=O)c1cccc2nsnc12 (configuration not stated) returned AmpC inh detg -0.7%.
Screening CN(C)S(=O)(=O)c1cccc(NC(=S)NNC(=O)c2cc3ccccc3cc2O)c1 returned AmpC inh detg -1.4% and AmpC no deterg 25.1µM*.
Screening CS(=O)(=O)c1ccc2nc(NC(=O)c3ccccc3Br)sc2c1 returned AmpC inh detg 1.2%, Shiga toxin inh 70.2*, AmpC no deterg -24.0%, Cycloheximide cs 37.3* and NS1 function inh 0.4%.
For COc1ccc(NC(=S)Nc2ccccn2)c(OC)c1 the results were AmpC inh detg 3.7%, Shiga toxin inh 119.7*, AmpC no deterg -34.9%, Cycloheximide cs 35.1* and NS1 function inh -6.8%.
CN(Cc1cnn(C)c1)Cc1nc(C(c2ccccc2)c2ccccc2)no1 was read as AmpC inh detg -4.4%, Shiga toxin inh -3.2, AmpC no deterg 166.0%, Cycloheximide cs -2.4 and NS1 function inh -4.8%.
For COc1cccc(CNC(=O)Cn2ccc3cc(S(=O)(=O)N4CCCCCC4)ccc32)c1 the results were AmpC inh detg -0.1%, Shiga toxin inh -3.6, AmpC no deterg -31.8%, Cycloheximide cs -2.0 and NS1 function inh 1.0%.
For COc1ccc(CCC(=O)N2CCCc3ccccc32)cc1 the results were AmpC inh detg -2.7%, Shiga toxin inh -20.8, AmpC no deterg -0.4%, Cycloheximide cs 16.4 and NS1 function inh -6.1%.
Screening Cc1occc1C(=O)Nc1ccc2c(c1)OCCO2 returned AmpC inh detg -3.2%, Shiga toxin inh 99.8*, AmpC no deterg -14.2%, Cycloheximide cs 107.0* and NS1 function inh -42.7%.
For COc1ccc(-c2cn3ccccc3n2)cc1OC the results were AmpC inh detg -10.0%, Shiga toxin inh 78.0*, AmpC no deterg -8.8%, Cycloheximide cs 27.1* and NS1 function inh -18.4%.
For CCn1ncc(/C=C/C(=O)C2CC2)c1C the results were AmpC inh detg -5.9%, Shiga toxin inh active, AmpC no deterg -3.3%, Cycloheximide cs 23.7 and NS1 function inh 4.9%.
For O=C(c1ccc2nc(Cc3ccccc3F)oc2c1)N1CCCC1 the results were AmpC inh detg -0.6%, Shiga toxin inh 87.3*, AmpC no deterg 3.8%, Cycloheximide cs 41.3* and NS1 function inh -22.4%.
Screening O=C(Nc1ccccc1Oc1ccsc1C(=O)O)c1ccccc1F returned AmpC inh detg 1.5%, Shiga toxin inh -5.0, AmpC no deterg -24.7%, Cycloheximide cs -0.8 and NS1 function inh 2.5%.
CC(C)(C)Cc1nnc(NC(=O)CCc2ccccc2)s1 was read as AmpC inh detg inconclusive, Shiga toxin inh 8.3, AmpC no deterg -24.8%, Cycloheximide cs 12.6* and NS1 function inh 18.5%.
For Cc1ccc(NC(=S)N2CCCCCC2)c(C)c1 the results were AmpC inh detg inconclusive, Shiga toxin inh 25.3, AmpC no deterg -20.0%, Cycloheximide cs 18.2* and NS1 function inh -0.4%.
`C#CCn1c(=NC(=O)c2ccc(Br)s2)sc2cc(NC(C)=O)ccc21` gave AmpC inh detg inconclusive, Shiga toxin inh 9.6, AmpC no deterg -5.0%, Cycloheximide cs 3.9 and NS1 function inh -3.2%.
O=C(CCNS(=O)(=O)c1cccc2nsnc12)Nc1ccc2c(c1)OCCO2 was read as AmpC inh detg 0.1%, Shiga toxin inh 42.5, AmpC no deterg -12.9%, Cycloheximide cs 23.5* and NS1 function inh 1.9%.
